# Data reported in PubChem BioAssay.
# Active and inactive are the calls of the source. Unless noted, no rule for the calls is given here.
# Tests used:
# [1] = compounds binding Alexa647 anti-His antibody – biochemical, small-molecule microarray, 635 nm fluorescence, artefact control for SMM control protein annotation, primary screen (AID 1128); details: higher = more signal;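 also: score merges feature fluorescence with signal-to-noise for each printed compound spot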
# [2] = tested on: Human papillomavirus type 1a E7 protein (residues 1-88); test: HPV1a E7 small-molecule binders, primary screen, biochemical, small-molecule microarray, residues 1-88, 635 nm (AID 1129); details: small-molecule microarray binding, fluorescence 635 nm; higher = more signal
# [3] = target: Focal adhesion kinase 1 (Homo sapiens) (UniProt Q05397); test: PTK2 protein binding on printed compound slides – biochemical, small-molecule microarray, 635/667 nm fluorescence, BSA, DTT, primary screen (AID 1130); details: 635 nm fluorescence, higher = more signal;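 also: composite of spot emission at 667 nm and signal to noise over triplicate slides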
# [4] = tested on: Fibrinogen (Alexa647-labelled); test: Alexa647-fibrinogen binding to printed small molecules – biochemical, small-molecule microarray, 635/667 nm fluorescence, artefact control for SMM control-protein annotation, profiling panel (AID 1131); details: fibrinogen-A647 binding fluorescence, higher = more signal;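 also: z-score merges 667 nm fluorescence with per-spot signal-to-noise over triplicate slides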
# [5] = target: Follistatin (Homo sapiens) (UniProt P19883); test: FST protein binding to printed compounds – biochemical, small-molecule microarray, 635/667 nm fluorescence, primary screen (AID 1132); details: 635 nm fluorescence, higher = more signal
# [6] = target: Fibroblast growth factor 2 (Homo sapiens) (UniProt P09038); test: basic fibroblast growth factor binding to printed compounds – biochemical, small-molecule microarray, 635/667 nm fluorescence, primary screen (AID 1133); details: FGF2, fluorescence 635/667, higher = more signal
# [7] = JC-1 mitochondrial potential readout, lung cancer cells – cell-based, A549, JC-1 fluorescence, basal, 24 h, 100 nL, profiling panel (AID 1138); details: higher = more signal;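 also: A549 lung adenocarcinoma cells under basal conditions with no added stimulus; test concentration not given here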
# Lefty1 = Lefty1 protein binding to printed compounds – biochemical, small-molecule microarray, 635/667 nm fluorescence, primary screen (AID 1139); details: fluorescence 635/667, higher = more signal
# [8] = tested on: wheat germ agglutinin (Triticum aestivum), Alexa647-labelled; test: Alexa647-WGA lectin binding to printed small molecules – biochemical, small-molecule microarray, 635/667 nm fluorescence, artefact control for SMM control-protein annotation, profiling panel (AID 1140); details: WGA-A647 binding, 635 nm fluorescence, higher = more signal;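 also: score merges 667 nm feature emission with signal to noise over triplicate slides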
# [9] = target: Luciferin 4-monooxygenase (Photinus pyralis) (UniProt P08659); test: inhibition of purified Photinus pyralis luciferase – biochemical, luminescence, purified enzyme, 2006 set, primary screen (AID 1141); details: purified firefly luciferase, SteadyGlo luminescence, 30 min; higher = more signal, called active from +8 up or from −8 down;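 also: cell-free assay with purified firefly luciferase at 100 ng per well in PBS; test concentration not given here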
# [10] = tested on: Wnt5a (protein binding on small-molecule microarray); test: small molecules binding Wnt5a protein – biophysical, small-molecule microarray, 635/667 nm fluorescence, primary screen (AID 1142); details: 635 nm fluorescence, higher = more signal;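 also: fluorescence read at 667 nm with signal to noise per printed feature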
# [11] = ATP-based viability of Huh7 replicon cells – cell-based, CellTiter-Glo luminescence, basal, 48 h, cytotoxicity control for HCV replication inhibitor project, primary screen (AID 1143); details: higher = more signal, called active from +8 up or from −8 down;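 also: Huh7 hepatoma cells carrying a hepatitis C replication reporter with no stimulus; test concentration not given here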
# [12] = Pseudomonas biofilm growth suppression – PAO1 strain, BacTiter-Glo luminescence, LB-PBS, primary screen (AID 1144); details: P. aeruginosa PAO1 biofilm, 12 h, higher = more signal
# [13] = basal CRE-LacZ reporter activity in PC12 – cell-based, unstimulated, primary screen (AID 1145); details: no forskolin, luminescence, 4.5 h, higher = more signal, called active from +8 up or from −8 down
# [14] = forskolin-driven CRE-LacZ activity in PC12 – cell-based, CRE-LacZ reporter, forskolin-stimulated, primary screen (AID 1146); details: luminescence, 4.5 h, higher = more signal, called active from +8 up or from −8 down;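 also: PC12 cells with 6xCRE LacZ reporter stimulated by forskolin 10 µM; beta-galactosidase reporter signal reflecting CREB driven transcription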
# [15] = target: Streptavidin (Streptomyces avidinii) (UniProt P22629); test: compounds binding control protein streptavidin – biophysical, small-molecule microarray, 635/667 nm fluorescence, artefact control for SMM compound annotation, primary screen (AID 1147); details: higher = more signal;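 also: signal reflects streptavidin binding to arrayed compounds as a control protein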
# [16] = probe aInhba binding on compound microarray – biochemical, small-molecule microarray, 635/667 nm fluorescence, primary screen (AID 1148); details: higher = more signal;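 also: score merges 667nm spot fluorescence with signal-to-noise for antibody binding to printed compounds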
# Torsin-1A (Homo sapiens) [17] = target: Torsin-1A (Homo sapiens) (UniProt O14656); test: TOR1A wild-type binding on microarray – cell lysate, small-molecule microarray, lysate, 635/667 nm, primary screen (AID 1149); details: COS7 hTOR1A-WT lysate, 635 nm fluorescence, higher = more signal
# Torsin-1A (Homo sapiens) [18] = target: Torsin-1A (Homo sapiens) (UniProt O14656); test: torsin A mutant lysate binding on microarrays – cell lysate, small-molecule microarray, COS7 lysate, 635/667 nm fluorescence, primary screen (AID 1150); details: COS7 hTOR1A mutant lysate, 635 nm fluorescence, higher = more signal;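 also: score pools 667 nm emission and signal to noise measuring lysate protein binding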
# [19] = tested on: Sonic hedgehog protein (Shh); test: Sonic hedgehog microarray binding compounds – biochemical, small-molecule microarray, 635/667 nm fluorescence, primary screen (AID 1151); details: 635 nm fluorescence, higher = more signal;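 also: Shh protein binding to compounds spotted on small-molecule microarray slides; score combines spot fluorescence intensity with signal-to-noise across triplicate slides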
# Sequence of Focal adhesion kinase 1 (Homo sapiens) (Q05397 whole entry, looked up): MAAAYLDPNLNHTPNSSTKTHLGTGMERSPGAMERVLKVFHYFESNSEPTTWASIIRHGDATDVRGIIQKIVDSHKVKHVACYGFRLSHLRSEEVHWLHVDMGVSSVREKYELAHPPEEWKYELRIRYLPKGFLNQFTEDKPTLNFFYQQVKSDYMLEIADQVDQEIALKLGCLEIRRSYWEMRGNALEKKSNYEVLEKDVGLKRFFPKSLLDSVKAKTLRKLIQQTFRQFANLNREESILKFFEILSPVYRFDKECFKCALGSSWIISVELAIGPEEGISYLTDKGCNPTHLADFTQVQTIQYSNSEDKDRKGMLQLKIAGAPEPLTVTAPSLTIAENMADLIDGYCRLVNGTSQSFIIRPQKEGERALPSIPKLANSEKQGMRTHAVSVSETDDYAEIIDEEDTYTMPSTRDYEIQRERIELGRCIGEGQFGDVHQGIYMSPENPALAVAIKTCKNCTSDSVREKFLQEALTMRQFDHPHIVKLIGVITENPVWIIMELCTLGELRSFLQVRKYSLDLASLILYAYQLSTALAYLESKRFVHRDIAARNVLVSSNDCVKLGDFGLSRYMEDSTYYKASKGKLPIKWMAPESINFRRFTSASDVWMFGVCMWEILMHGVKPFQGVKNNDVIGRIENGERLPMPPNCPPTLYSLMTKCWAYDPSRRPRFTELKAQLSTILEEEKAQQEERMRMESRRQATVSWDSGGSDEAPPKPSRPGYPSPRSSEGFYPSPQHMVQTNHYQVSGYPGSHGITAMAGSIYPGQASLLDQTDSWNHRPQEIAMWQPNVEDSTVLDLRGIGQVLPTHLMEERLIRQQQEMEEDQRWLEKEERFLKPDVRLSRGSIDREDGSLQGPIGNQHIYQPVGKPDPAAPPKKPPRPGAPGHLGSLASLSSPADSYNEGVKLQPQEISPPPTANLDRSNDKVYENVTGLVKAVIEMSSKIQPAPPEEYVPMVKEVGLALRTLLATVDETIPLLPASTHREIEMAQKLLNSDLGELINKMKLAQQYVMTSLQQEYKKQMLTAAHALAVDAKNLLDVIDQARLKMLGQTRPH
# Sequence of Fibroblast growth factor 2 (Homo sapiens) (P09038 whole entry, looked up): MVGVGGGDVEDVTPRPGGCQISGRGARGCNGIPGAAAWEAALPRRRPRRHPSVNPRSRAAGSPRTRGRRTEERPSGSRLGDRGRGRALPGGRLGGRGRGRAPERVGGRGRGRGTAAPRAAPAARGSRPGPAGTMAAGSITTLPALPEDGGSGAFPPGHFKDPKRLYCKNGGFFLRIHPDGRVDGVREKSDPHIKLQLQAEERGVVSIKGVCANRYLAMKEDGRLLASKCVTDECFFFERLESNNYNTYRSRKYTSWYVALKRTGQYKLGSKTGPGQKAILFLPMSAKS
# Sequence of Luciferin 4-monooxygenase (Photinus pyralis) (P08659 whole entry, looked up): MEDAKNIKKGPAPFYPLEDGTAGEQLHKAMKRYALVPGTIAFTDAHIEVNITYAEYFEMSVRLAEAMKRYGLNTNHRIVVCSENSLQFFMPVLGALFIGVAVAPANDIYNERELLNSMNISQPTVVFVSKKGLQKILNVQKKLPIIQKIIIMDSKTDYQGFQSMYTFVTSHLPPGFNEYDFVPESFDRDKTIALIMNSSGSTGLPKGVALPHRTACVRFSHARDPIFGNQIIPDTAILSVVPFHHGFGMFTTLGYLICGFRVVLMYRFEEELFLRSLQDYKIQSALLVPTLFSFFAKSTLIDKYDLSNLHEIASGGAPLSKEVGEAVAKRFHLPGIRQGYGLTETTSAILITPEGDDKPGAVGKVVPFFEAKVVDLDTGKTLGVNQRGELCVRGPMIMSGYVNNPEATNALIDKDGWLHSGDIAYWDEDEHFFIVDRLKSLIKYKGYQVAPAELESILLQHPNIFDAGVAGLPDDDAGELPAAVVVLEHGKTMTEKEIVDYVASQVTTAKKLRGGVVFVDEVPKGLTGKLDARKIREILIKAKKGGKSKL
# Sequence of Torsin-1A (Homo sapiens) (O14656 whole entry, looked up): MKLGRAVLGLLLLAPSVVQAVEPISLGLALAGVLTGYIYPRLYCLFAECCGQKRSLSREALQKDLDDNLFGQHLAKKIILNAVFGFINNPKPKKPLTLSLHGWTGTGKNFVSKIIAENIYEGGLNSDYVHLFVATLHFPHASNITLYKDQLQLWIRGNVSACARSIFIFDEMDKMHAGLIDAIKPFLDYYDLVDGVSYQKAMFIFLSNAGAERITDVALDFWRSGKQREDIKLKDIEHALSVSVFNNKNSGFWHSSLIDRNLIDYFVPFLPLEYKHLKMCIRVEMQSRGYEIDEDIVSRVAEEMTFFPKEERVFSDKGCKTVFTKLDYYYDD
# Sequence of Streptavidin (Streptomyces avidinii) (P22629 whole entry, looked up): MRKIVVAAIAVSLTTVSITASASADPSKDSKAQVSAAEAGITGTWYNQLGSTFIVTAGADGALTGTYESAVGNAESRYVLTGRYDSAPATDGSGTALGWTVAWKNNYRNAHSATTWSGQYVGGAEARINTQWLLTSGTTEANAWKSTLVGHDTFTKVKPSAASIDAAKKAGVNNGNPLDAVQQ
# Sequence of Follistatin (Homo sapiens) (P19883 whole entry, looked up): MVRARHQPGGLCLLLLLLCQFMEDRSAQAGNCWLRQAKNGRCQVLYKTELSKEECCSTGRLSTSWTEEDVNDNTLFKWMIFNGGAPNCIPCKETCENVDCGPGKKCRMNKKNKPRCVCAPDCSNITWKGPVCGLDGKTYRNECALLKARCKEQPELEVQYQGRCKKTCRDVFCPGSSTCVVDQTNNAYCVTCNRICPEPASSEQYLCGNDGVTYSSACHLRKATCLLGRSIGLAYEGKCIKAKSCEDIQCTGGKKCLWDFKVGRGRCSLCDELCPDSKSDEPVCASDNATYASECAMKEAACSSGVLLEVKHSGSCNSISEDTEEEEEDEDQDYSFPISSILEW
SMILES,composite z-score [1],composite z-score [2],composite z-score [3],composite z-score [4],composite z-score [5],composite z-score [6],z-score [7],composite z-score (Lefty1),composite z-score [8],z-score [9],composite z-score [10],z-score [11],z-score [12],z-score [13],z-score [14],composite z-score [15],composite z-score [16],composite z-score (Torsin-1A (Homo sapiens) [17]),composite z-score (Torsin-1A (Homo sapiens) [18]),composite z-score [19]
CC(C)C[C@@H]1NC(=O)C([C@@H](C)OCc2ccccc2)NC(=O)[C@@]23C(=O)N[C@@H](Cc4ccccc4)C2[C@H](C)[C@@]2(C)O[C@H]2C3/C=C/CC/C=C/CNC1=O (stereo not given in full),0.48,0.809,0.87,-0.209,0.761,1.11,0.728,0.659,0.503,0.533 (inactive),0.237,-4.9 (inactive),-0.469 (inactive),1.76 (inactive),-1.52 (inactive),0.264,-0.206,-0.608,0.32,1.07
COC(=O)[C@@]1(Cc2ccccc2)[C@H]2c3cc(C(=O)N4CCCC4)n(Cc4ccc(C(F)(F)F)nc4)c3C[C@H]2CN1C(=O)c1ccccc1,0.472,1.28,1.23,1.06,0.778,-0.38,1.32,0.333,1.05,2.36 (inactive),0.836,-2.97 (inactive),0.519 (inactive),0.0075 (inactive),-0.611 (inactive),1.78,0.446,1.03,0.774,-0.878
CC(=O)NCCCC[C@@H]1NC(=O)[C@@H]2C[C@H](C(=O)NCCCCCC[N+](C)(C)C)[C@H](c3ccc(O)cc3)N2C1=O,3.45,0.377,-0.153,0.333,1.41,1.56,-0.856,0.907,0.78,0.32 (inactive),0.0463,0.159 (inactive),0.795 (inactive),-0.675 (inactive),-0.293 (inactive),-0.314,-0.105,0.0055,0.885,1.75
COC(=O)[C@@]1(Cc2ccccc2CN=[N+]=[N-])COC(c2ccc(OCCCO)cc2)=N1,-0.322,-0.493,-0.161,-2.41,-1.88,-1.18,-0.408,-1.65,0.0216,-1.88 (inactive),-1.09,-3.56 (inactive),-0.0995 (inactive),1.19 (inactive),-0.244 (inactive),-1.25,-0.203,-3.23,-2.37,-1.15
COc1ccc(CCNC(=O)[C@@]2(C)c3ccccc3C(=O)N(Cc3cc(C(F)(F)F)cc(C(F)(F)F)c3)[C@H]2c2ccc(CO)cc2)cc1,0.202,1.07,0.431,-0.0796,1.19,0.491,0.502,0.0292,0.367,-0.868 (inactive),0.024,-5.45 (inactive),0.603 (inactive),1.18 (inactive),-0.896 (inactive),-0.404,-0.102,0.602,1.52,0.198
[N-]=[N+]=NCc1ccccc1C[C@]1(C(=O)N2CCOCC2)N=C(c2ccc(OCCCO)cc2)O[C@H]1c1ccccc1CN=[N+]=[N-],2.97,1.25,0.681,0.963,1.3,1.92,1.68,-0.232,1,-1.25 (inactive),1.42,-3.43 (inactive),-0.52 (inactive),0.778 (inactive),-1.32 (inactive),1.24,1.28,0.3,0.863,-0.0561
CN(C)CCCC[C@@H]1NC(=O)[C@H]2C[C@@H](C(=O)NCc3ccc(F)cc3)[C@@H](c3ccc(O)cc3)N2C1=O,2.75,0.0526,-0.193,0.563,1.41,1.93,0.742,1.64,0.419,-1.23 (inactive),0.727,0.0491 (inactive),0.792 (inactive),0.0084 (inactive),-0.19 (inactive),-0.122,0.0676,1.12,0.587,2.15
COc1ccccc1CN1C(=O)c2ccccc2[C@](Cc2ccccc2I)(C(=O)NCCCN(C)C)[C@@H]1c1ccc(CO)cc1,0.237,1.21,0.904,0.944,0.489,0.141,-2.4,0.0523,0.0618,-0.644 (inactive),0.168,-5.84 (inactive),0.777 (inactive),3.31 (inactive),5.18 (inactive),0.956,-0.187,-0.26,0.409,0.814
CCOC(=O)C1=CC[C@@H](c2ccc(F)cc2)N(S(=O)(=O)c2ccc(C)cc2)[C@H]1c1ccc([N+](=O)[O-])cc1,0.353,1.19,0.866,0.954,0.283,-0.218,1.83,0.242,0.742,2.28 (inactive),0.0382,-2.52 (inactive),-1.24 (inactive),-1.73 (inactive),0.66 (inactive),0.812,0.0131,-0.116,0.599,-0.0316
